Assay results published in PubChem BioAssay AID1159580 (chemical genetic matrix, 2015).
Where “and” joins values, the source holds several entries; their conditions need not be identical. Equal entries are not always repeated. The campaign covered roughly 5,500 compounds. About 2,000 (36%) were called active. Not shown: some 18% with an inconclusive outcome. Rule as the data show it: active = normalized growth mostly below about 0.91 (no sharp cut-off); inconclusive = no clear call, values can overlap the other calls; inactive = mostly above about 0.92. This is one part of the list.

Test: chemical genetic growth profiling, strain panel (AID 1159580);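 also: tested at 20 µM; growth read once vehicle control cultures reached saturation at 30 °C; 1 = growth at the plate median or of vehicle wells; lower values mean less growth of the strain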
Conditions: S. cerevisiae deletion strains, growth OD

Measured: normalized growth

Clc1ccc(COC(Cn2ccnc2)c2ccc(Cl)cc2Cl)c(Cl)c1 (configuration not stated)
active: locus YAL013W, strain DEP1, stronger effect = lower value 0.0568 | locus YAL021C, strain ccr4, stronger effect = lower value 0.0668 | locus YAL026C, strain drs2, stronger effect = lower value 0.0674 | locus YAL030W, strain snc1, stronger effect = lower value 0.0581 | locus YBL061C, strain skt5, stronger effect = lower value 0.0608 | locus YBR009C, strain hhf1, stronger effect = lower value 0.0655 | locus YBR021W, strain FUR4, stronger effect = lower value 0.0874 | locus YBR023C, strain chs3, stronger effect = lower value 0.0682 | locus YBR171W, strain sec66, stronger effect = lower value 0.0803 | locus YBR229C, strain ROT2, stronger effect = lower value 0.0268 | locus YBR231C, strain swc5, stronger effect = lower value 0.0764 | locus YBR279W, strain paf1, stronger effect = lower value 0.0803 | locus YCL011C, strain gbp2, stronger effect = lower value 0.0572 | locus YCL016C, strain dcc1, stronger effect = lower value 0.0647 | locus YCL029C, strain bik1, stronger effect = lower value 0.0612 | locus YCL061C, strain MRC1, stronger effect = lower value 0.065 | locus YCL069W, strain vba3, stronger effect = lower value 0.0638 | locus YCR088W, strain abp1, stronger effect = lower value 0.0654 | locus YDL005C, strain med2, stronger effect = lower value 0.0803 | locus YDL035C, strain GPR1, stronger effect = lower value 0.0505 | locus YDL040C, strain nat1, stronger effect = lower value 0.0613 | locus YDL074C, strain BRE1, stronger effect = lower value 0.0763 | locus YDL101C, strain DUN1, stronger effect = lower value 0.0503 | locus YDL134C, strain PPH21, stronger effect = lower value 0.0516 | locus YDL185W, strain tfp1, stronger effect = lower value 0.0554 | locus YDL192W, strain arf1, stronger effect = lower value 0.0597 | locus YDR001C, strain nth1, stronger effect = lower value 0.0613 | locus YDR069C, strain doa4, stronger effect = lower value 0.065 | locus YDR101C, strain arx1, stronger effect = lower value 0.0587 | locus YDR137W, strain rgp1, stronger effect = lower value 0.111 | locus YDR150W, strain NUM1, stronger effect = lower value 0.0575 | locus YDR159W, strain sac3, stronger effect = lower value 0.0885 | locus YDR162C, strain NBP2, stronger effect = lower value 0.0451 | locus YDR195W, strain ref2 0.126 | locus YDR297W, strain sur2, stronger effect = lower value 0.0574 | locus YDR318W, strain mcm21, stronger effect = lower value 0.0643 | locus YDR334W, strain swr1, stronger effect = lower value 0.0662 | locus YDR335W, strain msn5, stronger effect = lower value 0.0617 | locus YDR388W, stronger effect = lower value 0.056 | locus YDR392W, strain spt3, stronger effect = lower value 0.101 | locus YDR502C, strain sam2, stronger effect = lower value 0.0624 | locus YEL003W, strain gim4, stronger effect = lower value 0.0564 | locus YEL037C, strain rad23, stronger effect = lower value 0.0601 | locus YEL061C, strain CIN8 (second series), stronger effect = lower value 0.0638 | locus YEL061C, strain CIN8, stronger effect = lower value 0.0482 | locus YER015W, strain faa2, stronger effect = lower value 0.0604 | locus YER016W, strain bim1, stronger effect = lower value 0.0607 | locus YER110C, stronger effect = lower value 0.0744 | locus YER111C, strain swi4, stronger effect = lower value 0.0809 | locus YER155C, strain BEM2 (second series), stronger effect = lower value 0.0947 | locus YER155C, strain BEM2, stronger effect = lower value 0.0667 | locus YER167W, strain BCK2, stronger effect = lower value 0.0577 | locus YFR010W, strain ubp6, stronger effect = lower value 0.0709 | locus YGL078C, strain dbp3, stronger effect = lower value 0.0696 | locus YGL086W, strain mad1, stronger effect = lower value 0.0583 | locus YGL167C, strain pmr1, stronger effect = lower value 0.0799 | locus YGL173C, strain kem1, stronger effect = lower value 0.072 | locus YGL227W, strain vid30, stronger effect = lower value 0.067 | locus YGL240W, strain doc1, stronger effect = lower value 0.0883 | locus YGL248W, strain PDE1, stronger effect = lower value 0.0461 | locus YGL253W, strain hxk2, stronger effect = lower value 0.0558 | locus YGR078C, strain PAC10, stronger effect = lower value 0.0558 | locus YGR135W, strain pre9, stronger effect = lower value 0.0676 | locus YGR229C, strain SMI1, stronger effect = lower value 0.0622 | locus YGR252W, strain gcn5, stronger effect = lower value 0.155 | locus YHR013C, strain ard1, stronger effect = lower value 0.106 | locus YHR027C, strain rpn1, stronger effect = lower value 0.0625 | locus YHR030C, strain SLT2, stronger effect = lower value 0.0509 and 0.102 | locus YHR079C, strain IRE1 (second series), stronger effect = lower value 0.0623 | locus YHR079C, strain IRE1, stronger effect = lower value 0.124 | locus YHR094C, strain hxt1, stronger effect = lower value 0.0654 | locus YHR129C, strain ARP1, stronger effect = lower value 0.0576 | locus YHR142W, strain chs7, stronger effect = lower value 0.0767 | locus YHR200W, strain rpn10, stronger effect = lower value 0.0606 | locus YIL066C, strain RNR3, stronger effect = lower value 0.0442 | locus YIL073C, strain SPO22, stronger effect = lower value 0.115 | locus YIL125W, strain kgd1, stronger effect = lower value 0.0693 | locus YIR030C, strain dcg1, stronger effect = lower value 0.0593 | locus YJL092W, strain hpr5, stronger effect = lower value 0.061 | locus YJL095W, strain BCK1 (second series), stronger effect = lower value 0.059 | locus YJL095W, strain BCK1, stronger effect = lower value 0.0515 and 0.106 | locus YJL115W, strain asf1, stronger effect = lower value 0.0748 | locus YJL129C, strain trk1, stronger effect = lower value 0.0933 | locus YJL134W, strain LCB3, stronger effect = lower value 0.0457 | locus YJL154C, strain vps35, stronger effect = lower value 0.062 | locus YJL164C, strain tpk1, stronger effect = lower value 0.0667 | locus YJL166W, strain qcr8, stronger effect = lower value 0.0609 | locus YJL168C, strain set2, stronger effect = lower value 0.0574 | locus YJL187C, strain SWE1 (second series), stronger effect = lower value 0.0406 | locus YJL187C, strain SWE1, stronger effect = lower value 0.0602 | locus YJR043C, strain POL32, stronger effect = lower value 0.0602 | locus YJR066W, strain TOR1, stronger effect = lower value 0.0025
